# Data published in the supplement of paper PMC8728848.
# The sample as a whole holds a higher share of the strongest signals than the screen did.
# Legend:
# Experiment in all cases: glycan array binding signal (z-score within array); higher = stronger binding
# Conditions in all cases: glycan notation: IUPAC condensed, linker removed
# [1] = target: Fuc(a1-2)Gal(b1-3)GalNAc(a1-3)[Fuc(a1-2)]Gal(b1-4)Glc
# How it was run: (§1)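 Columns mapping to the same glycan were averaged after glycan names were converted to IUPAC-condensed notation. The data come from 3228 arrays in the Consortium for Functional Glycomics database, limited to those with an available protein sequence. Binding is reported as a within-array Z-score averaged across arrays of one protein sequence and across linkers.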
# [2] = target: Fuc(a1-2)Gal(b1-3)[Fuc(a1-4)]GlcNAc(b1-2)Man(a1-3)[Fuc(a1-2)Gal(b1-3)[Fuc(a1-4)]GlcNAc(b1-2)Man(a1-3)]Man(b1-4)GlcNAc(b1-4)GlcNAc
# How it was run: as §1
# [3] = target: Fuc(a1-2)Gal(b1-4)Fuc(a1-3)]GlcNAc(b1-2)Man(a1-3)[Fuc(a1-2)Gal(b1-4)[Fuc(a1-3)]GlcNAc(b1-2)Man(a1-6)]Man(b1-4)GlcNAc(b1-4)GlcNAc
# How it was run: as §1
# [4] = target: Fuc(a1-2)Gal(b1-4)GlcNAc(b1-3)Gal(b1-4)GlcNAc
# How it was run: as §1
# [5] = target: Fuc(a1-2)Gal(b1-4)GlcNAc(b1-3)Gal(b1-4)GlcNAc(b1-3)Gal(b1-4)GlcNAc
# How it was run: as §1
# [6] = target: Fuc(a1-2)Gal(b1-4)GlcNAc(b1-3)[Fuc(a1-3)[Gal(b1-4)]GlcNAc(b1-6)]Gal(b1-4)Glc
# How it was run: as §1
# [7] = target: Fuc(a1-2)[Gal(a1-4)]Gal(b1-4)GlcNAc
# How it was run: as §1
# [8] = target: Fuc(a1-2)[GalNAc(a1-3)]Gal(b1-3)GalNAc(a1-3)[Fuc(a1-2)]Gal(b1-4)GlcNAc
# How it was run: as §1
# [9] = target: Fuc(a1-2)[GalNAc(a1-3)]Gal(b1-3)GlcNAc(b1-6)GalNAc
# How it was run: as §1
# [10] = target: Fuc(a1-3)[Gal(b1-4)]GlcNAc(b1-3)Gal(b1-3)[Fuc(a1-4)]GlcNAc
# How it was run: as §1
# [11] = target: Gal(a1-4)Gal(b1-3)GlcNAc(b1-2)Man(a1-3)[Gal(a1-4)Gal(b1-3)GlcNAc(b1-2)Man(a1-6)]Man(b1-4)GlcNAc(b1-4)GlcNAc
# How it was run: as §1
# Gal(b1-3)GalNAc(b1-3)Gal = target: Gal(b1-3)GalNAc(b1-3)Gal
# How it was run: as §1
# [12] = target: Gal(b1-3)GlcNAc(b1-3)Gal(b1-4)Glc
# How it was run: as §1
# [13] = target: Gal(b1-3)[Fuc(a1-4)]GlcNAc(b1-3)Gal(b1-3)[Fuc(a1-4)]GlcNAc
# How it was run: as §1
# [14] = target: Gal(b1-4)GalNAc(a1-3)[Fuc(a1-2)]Gal(b1-4)GlcNAc
# How it was run: as §1
# [15] = target: Gal(b1-4)GlcNAc(b1-2)[Gal(b1-4)GlcNAc(b1-4)]Man(a1-3)[Gal(b1-4)GlcNAc(b1-2)Man(a1-6)]Man(b1-4)GlcNAc(b1-4)GlcNAc
# How it was run: as §1
# [16] = target: Gal(b1-4)GlcNAc(b1-3)Gal(b1-3)GalNAc
# How it was run: as §1
# [17] = target: Gal(b1-4)GlcNAc(b1-3)Gal(b1-4)GlcNAc(b1-2)[Gal(b1-4)GlcNAc(b1-3)Gal(b1-4)GlcNAc(b1-6)]Man(a1-6)[Gal(b1-4)GlcNAc(b1-3)Gal(b1-4)GlcNAc(b1-2)Man(a1-3)]Man(b1-4)GlcNAc(b1-4)[Fuc(a1-6)]GlcNAc
# How it was run: as §1
# [18] = target: Gal(b1-4)GlcNAc(b1-3)Gal(b1-4)GlcNAc(b1-3)Gal(b1-4)GlcNAc(b1-2)Man(a1-3)[Gal(b1-4)GlcNAc(b1-3)Gal(b1-4)GlcNAc(b1-3)Gal(b1-4)GlcNAc(b1-2)Man(a1-6)]Man(b1-4)GlcNAc(b1-4)GlcNAc
# How it was run: as §1
# [19] = target: Gal(b1-4)GlcNAc(b1-3)Gal(b1-4)GlcNAc(b1-3)Gal(b1-4)GlcNAc(b1-2)[Gal(b1-4)GlcNAc(b1-3)Gal(b1-4)GlcNAc(b1-3)Gal(b1-4)GlcNAc(b1-6)]Man(a1-6)[Gal(b1-4)GlcNAc(b1-3)Gal(b1-4)GlcNAc(b1-3)Gal(b1-4)GlcNAc(b1-2)Man(a1-3)]Man(b1-4)GlcNAc(b1-4)[Fuc(a1-6)]GlcNAc
# How it was run: as §1
# [20] = target: Gal(b1-4)GlcNAc(b1-3)Gal(b1-4)GlcNAc(b1-6)[Gal(b1-3)]GalNAc
# How it was run: as §1
# [21] = target: Gal(b1-4)GlcNAc(b1-3)[GlcNAc(b1-6)]Gal(b1-4)GlcNAc
# How it was run: as §1
# Gal3S(b1-4)Glc6S = target: Gal3S(b1-4)Glc6S
# How it was run: as §1
# [22] = target: Gal3S(b1-4)[Fuc(a1-3)]Glc6S
# How it was run: as §1
# Gal3S4S(b1-4)GlcNAc = target: Gal3S4S(b1-4)GlcNAc
# How it was run: as §1
# GalNAc(a1-3)Gal = target: GalNAc(a1-3)Gal
# How it was run: as §1
# [23] = target: GalNAc(a1-3)GalNAc(b1-3)Gal(a1-4)Gal(b1-4)Glc
# How it was run: as §1
# [24] = target: GalNAc(b1-3)Gal(a1-4)Gal(b1-4)GlcNAc(b1-3)Gal(b1-4)Glc
# How it was run: as §1
# Glc(a1-4)Glc = target: Glc(a1-4)Glc
# How it was run: as §1
# Glc(a1-6)Glc(a1-6)Glc = target: Glc(a1-6)Glc(a1-6)Glc
# How it was run: as §1
binder,measurement,setting,value
Epa11 (Candida glabrata) (protein) MGSSHHHHHHSSGLVPRGSHMASSNAPNYPVGCSPSVGTQLTPGLSLEVYAYPMDGNNGYCWNATYKDPEFPRSGYLKNKLLGKADGVVGPLNFLAKNKDCSPKVDTLPAGFNFPQPITVTNFTMVLFGYLAPKQSGKYTFKLLADDLLLLNLGATNAFDCCNREATKNNLGEFLAYNLWPNQDKNVTVYLEKGVYYPLRLFFNNRDGGSQLDFSYYFNDSPAPLTDFSGMFFSVPDGAECPARI,glycan array binding signal (z-score),[1],-0.518
same,glycan array binding signal (z-score),[2],-0.183
same,glycan array binding signal (z-score),[3],2.88
same,glycan array binding signal (z-score),[4],-0.92
same,glycan array binding signal (z-score),[5],-0.015
same,glycan array binding signal (z-score),[6],0.437
same,glycan array binding signal (z-score),[7],0.294
same,glycan array binding signal (z-score),[8],-0.24
same,glycan array binding signal (z-score),[9],-0.276
same,glycan array binding signal (z-score),[10],-0.232
same,glycan array binding signal (z-score),[11],1.7
same,glycan array binding signal (z-score),Gal(b1-3)GalNAc(b1-3)Gal,-0.185
same,glycan array binding signal (z-score),[12],-0.214
same,glycan array binding signal (z-score),[13],2.35
same,glycan array binding signal (z-score),[14],-0.453
same,glycan array binding signal (z-score),[15],-0.412
same,glycan array binding signal (z-score),[16],-0.415
same,glycan array binding signal (z-score),[17],1.98
same,glycan array binding signal (z-score),[18],2.67
same,glycan array binding signal (z-score),[19],1.94
same,glycan array binding signal (z-score),[20],1.77
same,glycan array binding signal (z-score),[21],-0.836
same,glycan array binding signal (z-score),Gal3S(b1-4)Glc6S,0.304
same,glycan array binding signal (z-score),[22],1.71
same,glycan array binding signal (z-score),Gal3S4S(b1-4)GlcNAc,-0.9
same,glycan array binding signal (z-score),GalNAc(a1-3)Gal,-0.428
same,glycan array binding signal (z-score),[23],-0.437
same,glycan array binding signal (z-score),[24],-0.094
same,glycan array binding signal (z-score),Glc(a1-4)Glc,-1.42
same,glycan array binding signal (z-score),Glc(a1-6)Glc(a1-6)Glc,-0.516
